For three molecules, outcome and AC50 results are on record in PubChem BioAssay (EPA / NIEHS).

The source holds several records for some structures; these can differ, active in one and inactive in another. Active and inactive are the calls of the source. The calls were made as follows: active = hit-call score of the fitted dose curve at least 0.9, where 1 is the maximum; inactive = score below 0.9.

The nature of assay [1]: ATG_GLI_CIS: Attagene CIS-FACTORIAL HepG2 Assay for human Zinc Finger Protein GLI1 (AID 2282945). To be noted: HepG2, Attagene cis-factorial reporter mRNA, GLI element; actives raise or lower the signal. A digest of the protocol: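 Bidirectional curve fits relative to DMSO, using reporter mRNA levels from RT-PCR plus capillary electrophoresis. Cells were HepG2 transiently carrying cis-regulated reporter constructs, harvested 24 h after dosing.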

The target in assay [2] is Bile acid receptor (Homo sapiens) (UniProt Q96RI1). Description: ATG_IR1_CIS: Attagene CIS-FACTORIAL HepG2 Assay for human Nuclear Receptor Subfamily 1 Group H Member 4 (NR1H4), IR1 submotif (AID 2282946). To be noted: IR1 reporter transcription, actives raise or lower the signal. A digest of the protocol: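 HepG2 cells transiently transfected with multiplexed cis-element reporter units read endogenous transcription factor activity. After 24 h compound exposure, reporter mRNA was quantified by RT-PCR, fluorescent labelling, HpaI digestion and capillary electrophoresis; bidirectional fitting versus DMSO baseline.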

A short description of assay [3]: ATG_GRE_CIS: Attagene CIS-FACTORIAL HepG2 Assay for human Glucocorticoid Response Elements (GRE) (AID 2282947). The settings on record: HepG2 GRE cis-reporter, Attagene multiplex mRNA; actives raise or lower the signal. The procedure, abridged: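 Multiplexed cis-reporter mRNA induction, HepG2, 24 h post-dose. RT-PCR, FAM-labelled, HpaI-digested amplicons by CE. Bidirectional fit vs DMSO.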

Assay [4] in a line: ATG_ISRE_CIS: Attagene CIS-FACTORIAL HepG2 Assay for human Interferon Regulatory Factor 1 (IRF1) binding to an Interferon-Stimulated Response Element (ISRE) (AID 2282948). To be noted: HepG2 ISRE cis-reporter (Attagene), mRNA transcription readout; actives raise or lower the signal. The procedure, abridged: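 Endogenous transcription factor activity read as reporter transcript abundance via RT-PCR and capillary electrophoresis. HepG2 cells transiently transfected, 24 h chemical exposure. Gain or loss fitted against DMSO baseline.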

The nature of assay [5]: ATG_M_32_CIS: Attagene CIS-FACTORIAL HepG2 Assay for M32 Transcription Factor (Internal Marker) (AID 2282949).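 Also: background control marker of the multiplexed CIS panel rather than a real target.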 To be noted: HepG2 Attagene cis-factorial M32 reporter, mRNA; actives raise or lower the signal. The procedure, abridged: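 Using DMSO as baseline, bidirectional curve fits were applied to reporter mRNA signals. These came from transiently transfected HepG2 cells exposed for 24 h, with RNA analysed by RT-PCR, FAM primer extension, HpaI digestion and CE.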

The nature of assay [6]: ATG_M_06_CIS: Attagene CIS-FACTORIAL HepG2 Assay for M06 Transcription Factor (Internal Marker) (AID 2282950). To be noted: HepG2 Attagene CIS-FACTORIAL M06 internal marker reporter; actives raise or lower the signal. A digest of the protocol:
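One of many multiplexed endpoints: HepG2 reporter mRNA after 24 h dosing, detected by RT-PCR and capillary electrophoresis fluorescence; gain or loss of signal analysed against DMSO.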

Assay [7] deals with Hypoxia-inducible factor 1-alpha (Homo sapiens) (UniProt Q16665). Description: ATG_HIF1a_CIS: Attagene CIS-FACTORIAL HepG2 Assay for human Hypoxia Inducible Factor 1 (HIF1A) (AID 2282951). To be noted: HepG2 Attagene cis-factorial HIF1a reporter transcription; actives raise or lower the signal. A digest of the protocol:
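After 24 h chemical exposure of reporter-transfected HepG2 cells, reporter cDNA was PCR-amplified, labelled by 6-FAM primer extension (2 min 95 C, 20 s 68 C, 10 min 72 C), HpaI-cut (2 h, 37 C) and analysed by CE.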

Assay [8] addresses Hepatocyte nuclear factor 6 (Homo sapiens) (UniProt Q9UBC0). Description: ATG_HNF6_CIS: Attagene CIS-FACTORIAL HepG2 Assay for human Hepatocyte Nuclear Factor 6 (HNF6) (AID 2282952). To be noted: HepG2 Attagene cis-factorial HNF6 reporter transcription; actives raise or lower the signal. A digest of the protocol: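 Using cis-element reporters in HepG2 liver cells, the assay tracks endogenous factor-driven transcription 24 h post-dosing. Signal comes from 6-FAM-labelled, HpaI-digested RT-PCR fragments, with gain or loss scored against DMSO.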

The target in assay [9] is Heat shock factor protein 1 (Homo sapiens) (UniProt Q00613). As to the kind of experiment: ATG_HSE_CIS: Attagene CIS-FACTORIAL HepG2 Assay for human Heat Shock Transcription Factor 1 (HSE) (AID 2282953). To be noted: HepG2 HSE cis-reporter, Attagene RNA transcription; actives raise or lower the signal. The procedure, abridged: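 Using HepG2 with transfected cis-driven reporter constructs, compound effects on endogenous factor activity are scored as reporter mRNA change at 24 h. Detection: RT-PCR, HpaI digestion, capillary electrophoresis; bidirectional fitting to DMSO.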

Assay [10] can be described thus: ATG_MRE_CIS: Attagene CIS-FACTORIAL HepG2 Assay for human Metal Responsive Element (MRE) (AID 2282954). The settings on record: HepG2 MRE cis-reporter transcription, Attagene multiplex; actives raise or lower the signal. A digest of the protocol:
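Multiplexed cis-reporter assay in human HepG2 liver cells, 24 h incubation with test chemical. Reporter transcripts measured by RT-PCR and capillary electrophoresis; values from bidirectional curve fitting versus DMSO.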

Assay [11] in a line: ATG_PBREM_CIS: Attagene CIS-FACTORIAL HepG2 Assay for human Phenobarbital-responsive Enhancer Module (PBREM) (AID 2282955). The settings on record: HepG2 PBREM cis-reporter, Attagene multiplexed transcription; actives raise or lower the signal. The procedure, abridged:
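Measures endogenous factor action on a phenobarbital-responsive enhancer module. HepG2 transiently carrying cis reporters, 24 h treatment, mRNA read-out by RT-PCR plus capillary electrophoresis.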

Assay [12] concerns the target Paired box protein Pax-6 (Homo sapiens) (UniProt P26367). As to the kind of experiment: ATG_Pax6_CIS: Attagene CIS-FACTORIAL HepG2 Assay for human Paired Box 6 (PAX6) (AID 2282956). The settings on record: HepG2 CIS-FACTORIAL PAX6 reporter transcription, RNA readout; actives raise or lower the signal. A digest of the protocol:
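Read-out is reporter transcript level, measured by RT-PCR with fluorescent primer extension and capillary electrophoresis after 24 h dosing of transfected HepG2 cells. Activity in either direction fitted relative to DMSO control.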

The nature of assay [13]: ATG_PXRE_CIS: Attagene CIS-FACTORIAL HepG2 Assay for human Pregnane X Receptor Element (PXRE) (AID 2282957). The settings on record: HepG2 Attagene CIS-FACTORIAL PXRE reporter, mRNA; actives raise or lower the signal. The procedure, abridged:
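Using HepG2 transfected with multiple reporter transcription units, endogenous factor-driven transcription was scored as reporter mRNA after 24 h exposure.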

Assay [14] is described as follows: ATG_PPRE_CIS: Attagene CIS-FACTORIAL HepG2 Assay for human Peroxisome Proliferator-activated Response Element (PPRE) (AID 2282958). The settings on record: HepG2 PPRE cis-element reporter, Attagene transcription factor profiling; actives raise or lower the signal. A digest of the protocol:
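PPRE activity in HepG2: transient cis-reporter transfection, 24 h compound incubation, reporter mRNA by RT-PCR and CE fluorescence; gain/loss fitted against DMSO.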

Assay [15] can be described thus: ATG_RORE_CIS: Attagene CIS-FACTORIAL HepG2 Assay for human RAR-related Orphan Receptor Element (RORE) (AID 2282959). To be noted: HepG2 Attagene cis-factorial RORE reporter, mRNA; actives raise or lower the signal. The procedure, abridged:
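A 24-hour exposure of transfected HepG2 hepatoma cells precedes RNA isolation and reporter RT-PCR. Labeled products are digested with HpaI and resolved by capillary electrophoresis, with gain or loss of signal scored relative to DMSO.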

Assay [16] in a line: ATG_Sox_CIS: Attagene CIS-FACTORIAL HepG2 Assay for human SRY-box transcription factor (SOX) (AID 2282960). To be noted: HepG2 Attagene cis-factorial SOX reporter, mRNA; actives raise or lower the signal. A digest of the protocol:
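HepG2, cis reporter units, 24 h exposure. Reporter mRNA: RT-PCR → FAM labelling → HpaI → CE fluorescence. Bidirectional fit vs DMSO.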

Assay [17] deals with Transcription factor Sp1 (Homo sapiens) (UniProt P08047). Description: ATG_Sp1_CIS: Attagene CIS-FACTORIAL HepG2 Assay for human Specificity Protein 1 (Sp1) (AID 2282961). To be noted: HepG2 Sp1 cis-reporter transcription, actives raise or lower the signal. A digest of the protocol: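 Liver-derived HepG2 cells, cis-element reporter library, 24 h treatment; RNA isolated, cDNA amplified with reporter-specific primers, FAM-labeled fragments sized on capillary analyzer. DMSO baseline, bidirectional curve fit.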

Assay [18] can be described thus: ATG_SREBP_CIS: Attagene CIS-FACTORIAL HepG2 Assay for human Sterol Regulatory Element Binding (SREBP) (AID 2282962). The settings on record: HepG2 Attagene cis-factorial SREBP reporter, mRNA; actives raise or lower the signal. A digest of the protocol:
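Endogenous SREBP activity read as cis-element-driven reporter transcript in transiently transfected HepG2, 24 h post-dosing; quantified via RT-PCR plus capillary electrophoresis of fluorescent fragments. Gain or loss of signal fitted relative to DMSO baseline.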

The target in assay [19] is Signal transducer and activator of transcription 3 (Homo sapiens) (UniProt P40763). Description: ATG_STAT3_CIS: Attagene CIS-FACTORIAL HepG2 Assay for human Signal Transducer and Activator of Transcription 3 (STAT3) (AID 2282963). The settings on record: HepG2, Attagene cis-factorial STAT3 reporter transcription; actives raise or lower the signal. A digest of the protocol:
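Cis-factorial format: endogenous transcription factors in HepG2 drive transfected reporter units. After 24 h treatment, reporter RNA was reverse-transcribed, amplified, FAM-labelled and HpaI-digested before CE analysis; activity scored in both directions against DMSO.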

Assay [20] can be described thus: ATG_TA_CIS: Attagene CIS-FACTORIAL HepG2 Assay for human TA Basal Promoter (AID 2282964). The settings on record: HepG2 Attagene CIS-factorial TA basal promoter reporter; actives raise or lower the signal. The procedure, abridged:
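Transient MRTU transfection of HepG2 preceded 24 h compound exposure. Reporter mRNA levels were then read by RT-PCR with capillary electrophoresis, and this background-control endpoint was fitted bidirectionally to DMSO.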

Chain of Transcription factor Sp1 (Homo sapiens) (P08047 whole entry, looked up, the tested form may be a part): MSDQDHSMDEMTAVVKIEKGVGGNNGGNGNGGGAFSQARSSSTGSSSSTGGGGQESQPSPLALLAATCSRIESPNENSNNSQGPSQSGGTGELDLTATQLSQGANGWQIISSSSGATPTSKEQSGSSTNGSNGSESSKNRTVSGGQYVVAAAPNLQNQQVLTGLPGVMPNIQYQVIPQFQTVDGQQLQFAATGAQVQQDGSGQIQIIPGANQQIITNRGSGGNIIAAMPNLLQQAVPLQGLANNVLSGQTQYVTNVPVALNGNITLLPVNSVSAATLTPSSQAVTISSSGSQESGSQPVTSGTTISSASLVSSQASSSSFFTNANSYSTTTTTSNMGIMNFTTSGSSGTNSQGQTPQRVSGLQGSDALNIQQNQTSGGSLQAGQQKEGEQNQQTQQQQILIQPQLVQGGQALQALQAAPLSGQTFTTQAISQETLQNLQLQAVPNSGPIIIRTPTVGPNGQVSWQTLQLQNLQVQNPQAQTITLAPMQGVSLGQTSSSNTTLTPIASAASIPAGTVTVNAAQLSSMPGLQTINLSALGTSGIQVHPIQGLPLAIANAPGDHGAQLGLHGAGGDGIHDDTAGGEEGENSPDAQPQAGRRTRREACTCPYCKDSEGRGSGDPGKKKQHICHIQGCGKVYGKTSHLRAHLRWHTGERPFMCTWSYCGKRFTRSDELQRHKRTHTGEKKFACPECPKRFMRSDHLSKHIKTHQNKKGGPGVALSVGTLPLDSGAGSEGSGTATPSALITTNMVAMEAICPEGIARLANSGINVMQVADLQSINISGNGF
Chain of Heat shock factor protein 1 (Homo sapiens) (Q00613 whole entry, looked up): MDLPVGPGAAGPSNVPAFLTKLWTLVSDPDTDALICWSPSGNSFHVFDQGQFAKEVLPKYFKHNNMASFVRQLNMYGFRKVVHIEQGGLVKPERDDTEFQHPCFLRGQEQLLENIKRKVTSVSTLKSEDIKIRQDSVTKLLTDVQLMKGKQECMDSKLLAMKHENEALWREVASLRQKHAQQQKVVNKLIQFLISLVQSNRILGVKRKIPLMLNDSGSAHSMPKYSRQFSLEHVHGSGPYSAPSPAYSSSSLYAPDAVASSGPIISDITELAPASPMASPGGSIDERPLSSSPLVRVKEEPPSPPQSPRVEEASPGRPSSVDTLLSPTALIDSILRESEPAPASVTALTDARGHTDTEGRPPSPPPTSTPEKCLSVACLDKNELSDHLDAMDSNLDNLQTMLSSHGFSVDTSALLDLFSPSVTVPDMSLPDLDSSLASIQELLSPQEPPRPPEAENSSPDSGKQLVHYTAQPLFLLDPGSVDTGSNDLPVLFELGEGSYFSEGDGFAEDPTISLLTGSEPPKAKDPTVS
Chain of Paired box protein Pax-6 (Homo sapiens) (P26367 whole entry, looked up): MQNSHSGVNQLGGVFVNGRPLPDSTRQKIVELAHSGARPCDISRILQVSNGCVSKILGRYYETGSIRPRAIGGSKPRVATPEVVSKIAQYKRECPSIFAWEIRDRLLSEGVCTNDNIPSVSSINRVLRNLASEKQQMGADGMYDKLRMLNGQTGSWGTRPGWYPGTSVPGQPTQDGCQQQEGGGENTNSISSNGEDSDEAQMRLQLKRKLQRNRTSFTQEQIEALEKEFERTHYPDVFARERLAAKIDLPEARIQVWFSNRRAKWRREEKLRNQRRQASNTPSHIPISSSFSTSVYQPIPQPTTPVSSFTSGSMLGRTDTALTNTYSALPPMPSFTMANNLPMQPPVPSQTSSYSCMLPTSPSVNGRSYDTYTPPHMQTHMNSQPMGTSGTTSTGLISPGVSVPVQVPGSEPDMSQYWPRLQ
Chain of Bile acid receptor (Homo sapiens) (Q96RI1 whole entry, looked up): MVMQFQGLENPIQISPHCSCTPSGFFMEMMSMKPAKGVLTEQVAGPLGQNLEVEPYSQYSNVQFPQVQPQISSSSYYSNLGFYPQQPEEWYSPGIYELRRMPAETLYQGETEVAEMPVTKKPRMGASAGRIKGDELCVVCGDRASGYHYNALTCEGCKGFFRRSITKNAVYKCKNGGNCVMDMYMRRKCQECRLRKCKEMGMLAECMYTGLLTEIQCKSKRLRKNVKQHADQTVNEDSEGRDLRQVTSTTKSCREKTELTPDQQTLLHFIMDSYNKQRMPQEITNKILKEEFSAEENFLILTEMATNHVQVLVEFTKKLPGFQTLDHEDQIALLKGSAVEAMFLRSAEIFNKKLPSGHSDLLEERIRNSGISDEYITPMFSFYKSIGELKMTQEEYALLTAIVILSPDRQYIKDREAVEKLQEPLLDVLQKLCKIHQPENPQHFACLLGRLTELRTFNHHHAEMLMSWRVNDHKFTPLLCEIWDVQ
Chain of Hypoxia-inducible factor 1-alpha (Homo sapiens) (Q16665 whole entry, looked up): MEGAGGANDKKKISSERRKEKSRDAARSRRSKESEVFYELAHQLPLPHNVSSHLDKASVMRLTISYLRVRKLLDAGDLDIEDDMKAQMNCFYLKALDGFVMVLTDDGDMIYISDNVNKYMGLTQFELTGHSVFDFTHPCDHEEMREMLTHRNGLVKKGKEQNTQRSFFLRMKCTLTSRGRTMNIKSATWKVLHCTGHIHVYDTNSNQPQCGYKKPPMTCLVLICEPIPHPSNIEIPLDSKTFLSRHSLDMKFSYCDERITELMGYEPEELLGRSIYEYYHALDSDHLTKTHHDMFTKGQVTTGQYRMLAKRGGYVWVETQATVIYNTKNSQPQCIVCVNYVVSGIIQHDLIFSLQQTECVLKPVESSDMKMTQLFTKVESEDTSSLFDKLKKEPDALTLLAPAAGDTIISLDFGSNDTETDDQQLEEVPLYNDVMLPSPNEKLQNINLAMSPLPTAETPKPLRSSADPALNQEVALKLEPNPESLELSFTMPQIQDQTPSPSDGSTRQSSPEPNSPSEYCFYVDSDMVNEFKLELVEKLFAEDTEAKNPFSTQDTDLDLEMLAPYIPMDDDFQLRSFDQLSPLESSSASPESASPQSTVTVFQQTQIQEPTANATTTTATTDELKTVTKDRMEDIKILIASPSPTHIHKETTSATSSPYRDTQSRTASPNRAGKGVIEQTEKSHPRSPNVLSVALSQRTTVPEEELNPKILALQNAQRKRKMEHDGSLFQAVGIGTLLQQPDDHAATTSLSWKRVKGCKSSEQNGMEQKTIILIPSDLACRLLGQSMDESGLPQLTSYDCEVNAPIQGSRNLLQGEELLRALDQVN
Chain of Signal transducer and activator of transcription 3 (Homo sapiens) (P40763 whole entry, looked up): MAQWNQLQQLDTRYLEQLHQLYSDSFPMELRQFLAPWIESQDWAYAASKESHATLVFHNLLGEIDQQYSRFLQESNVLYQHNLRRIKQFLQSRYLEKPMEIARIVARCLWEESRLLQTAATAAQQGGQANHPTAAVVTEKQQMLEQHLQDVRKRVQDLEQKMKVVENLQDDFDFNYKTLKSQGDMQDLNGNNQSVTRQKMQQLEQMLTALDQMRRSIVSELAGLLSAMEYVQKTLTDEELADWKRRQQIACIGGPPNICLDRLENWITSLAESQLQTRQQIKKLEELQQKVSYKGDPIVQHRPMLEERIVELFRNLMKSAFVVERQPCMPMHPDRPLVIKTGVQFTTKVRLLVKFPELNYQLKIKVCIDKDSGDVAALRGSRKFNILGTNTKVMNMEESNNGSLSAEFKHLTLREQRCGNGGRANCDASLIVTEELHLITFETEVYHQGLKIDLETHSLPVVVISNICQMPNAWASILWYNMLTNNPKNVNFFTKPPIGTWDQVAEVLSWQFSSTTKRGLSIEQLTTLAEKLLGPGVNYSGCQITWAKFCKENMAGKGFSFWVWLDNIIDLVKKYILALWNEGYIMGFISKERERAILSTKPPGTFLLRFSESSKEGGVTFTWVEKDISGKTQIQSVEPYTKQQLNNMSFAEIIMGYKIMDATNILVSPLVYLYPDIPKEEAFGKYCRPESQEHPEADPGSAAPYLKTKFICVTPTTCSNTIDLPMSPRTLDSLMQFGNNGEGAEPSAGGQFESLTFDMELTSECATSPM
Chain of Hepatocyte nuclear factor 6 (Homo sapiens) (Q9UBC0 whole entry, looked up, the tested form may be a part): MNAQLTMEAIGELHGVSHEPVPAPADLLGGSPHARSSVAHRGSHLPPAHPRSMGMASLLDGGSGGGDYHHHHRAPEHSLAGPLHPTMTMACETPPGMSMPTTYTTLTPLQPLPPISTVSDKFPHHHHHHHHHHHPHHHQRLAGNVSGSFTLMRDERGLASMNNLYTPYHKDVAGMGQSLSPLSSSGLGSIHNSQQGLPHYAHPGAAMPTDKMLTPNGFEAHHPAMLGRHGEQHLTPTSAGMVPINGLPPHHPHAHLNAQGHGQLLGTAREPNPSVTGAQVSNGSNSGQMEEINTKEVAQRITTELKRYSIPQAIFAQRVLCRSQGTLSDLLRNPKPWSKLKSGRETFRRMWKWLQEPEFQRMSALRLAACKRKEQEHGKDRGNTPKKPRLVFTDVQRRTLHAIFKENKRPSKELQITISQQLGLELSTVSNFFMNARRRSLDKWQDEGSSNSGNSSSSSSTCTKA

In the case of `O=C(OCCOCCOC(=O)c1ccccc1)c1ccccc1`, the molecule was called inactive in assay [1], in [2], in assay [3], in assay [4], in assay [5] and in [6]. For the same molecule, the call in assay [7], in assay [8], in [9], in assay [10], in assay [11] and in [12] was inactive. Besides, the molecule was classed as inactive in [13], in assay [14], in assay [15], in [16], in assay [17] and in assay [18]. Moreover, the call in [19] and in assay [20] was inactive.
For the molecule `c1ccc2c(c1)Cc1ccccc1-2`, the call in [1], in [2], in assay [3], in assay [4], in assay [5] and in [6] was inactive. Besides, the call in assay [7], in [8], in assay [9], in [10], in assay [12] and in [15] was inactive. The molecule was called inactive in assay [16], in assay [17], in assay [18], in assay [19] and in assay [20]. In assay [13], the AC50 (usually the concentration at which the activity in the assay is half-maximal) is 72.4 µM (active).
`CCCCCCC(=O)O`: the call in [1], in [2], in assay [3], in assay [4], in assay [5] and in assay [6] was inactive. For the same molecule, the call in assay [7], in [8], in assay [9], in assay [10], in assay [11] and in assay [12] was inactive. Besides, the molecule was classed as inactive in [13], in assay [15], in assay [16], in [17], in [18] and in [19]. The molecule was called inactive in assay [20]. Further, in assay [13], the concentration at half-maximal activity (AC50) was 53.4 µM (active).
